AmpC inh no detg: blocks E. coli AmpC beta-lactamase in detergent-free assay. AmpC nitrocefin hydrolysis, absorbance 480 nm, 0.0001% Triton. P00811. Potency, µM (series often up to 57.1 µM), without a hit: top-dose activity change, negative = inhibition, actives largely listed as inhibitors. hit rate 0.52% among 330,000;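 note: plate controls were no compound for no effect and no enzyme for full effect; nearly all actives have a fitted effect of over 20% in size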
Target sequence (P00811 whole entry, looked up): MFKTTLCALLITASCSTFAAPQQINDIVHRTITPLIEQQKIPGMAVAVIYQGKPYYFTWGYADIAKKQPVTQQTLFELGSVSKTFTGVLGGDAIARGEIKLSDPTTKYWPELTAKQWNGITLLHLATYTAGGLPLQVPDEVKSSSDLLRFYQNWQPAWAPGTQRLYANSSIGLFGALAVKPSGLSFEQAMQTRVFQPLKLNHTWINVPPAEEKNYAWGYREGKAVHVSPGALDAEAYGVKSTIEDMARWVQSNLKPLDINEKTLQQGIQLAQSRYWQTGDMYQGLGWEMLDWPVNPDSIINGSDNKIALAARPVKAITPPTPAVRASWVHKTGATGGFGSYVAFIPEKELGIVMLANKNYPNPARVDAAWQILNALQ
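AmpC (5.3 nM in the dispensed reagent) in 20 mM phosphate pH 7.0 with 0.01% (detergent screen) or 0.0001% Triton X-100 was preincubated with compounds for 15 min at room temperature. Nitrocefin was then added from an 800 uM solution, and hydrolysis was followed at 480 nm.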
AmpC inh detg: blocks E. coli AmpC beta-lactamase in detergent assay; P00811; AmpC hydrolysis of nitrocefin, absorbance 480 nm, 0.01% Triton; Potency, µM (series often up to 114 µM), without a hit: top-dose activity change, negative = inhibition, most hits filed as inhibitors; hit rate 0.041% among 370,000; AID 485294;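 note: 0% = no-compound wells and -100% = no-enzyme wells; nearly all actives have a fitted effect of over 25% in size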
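AmpC (5.3 nM in the dispensed reagent) in 20 mM phosphate pH 7.0 with 0.01% (detergent screen) or 0.0001% Triton X-100 was preincubated with compounds for 15 min at room temperature. Nitrocefin was then added from an 800 uM solution, and hydrolysis was followed at 480 nm.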
Sm TGR block: S. mansoni TGR enzyme inhibition; Q962Y6; purified TGR, DTNB reduction, TNB absorbance 405 nm; Potency, µM (top dose mostly 114 µM), without a hit: at the highest dose activity change, negative = inhibition, usual class: inhibitors; hit rate 3% among 360,000; note: nearly all actives have a fitted effect of over 60% in size
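Kinetic colorimetric format: TGR-catalysed, NADPH-driven DTNB reduction monitored via TNB absorbance. Enzyme dispensed at 20 nM; compound exposure 15 min at room temperature before reaction start.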
An asterisk follows results filed as active; ! = a repeat was not active. An excerpt weighted towards active compounds, which were near 3.3% of everything screened. Calls come from the whole dose curve; as a rule, active = well fitted curve in the direction sought with a large enough effect; inconclusive = small, poorly fitted or top-dose-only effect, or another doubt; inactive = no such curve, though single readings can be large; an effect the other way counts as inactive or inconclusive. Unless noted, % is set by controls: 0 for no effect and ±100 for the full control effect; potency is the fitted concentration of half-maximal effect.

Cc1ccc(-c2cc3c(n2-c2ccccc2F)CC(C)(C)CC3=O)cc1 was read as AmpC inh detg 19.5% and Sm TGR block 7.6%.
`CC(=O)c1[nH]c(C)c(C(=O)NCc2ccc(Cl)cc2)c1C` gave AmpC inh detg -7.7% and Sm TGR block -6.4%.
Screening CSc1ncc(C(=O)N2CCN(c3cc(C)ccc3C)CC2)c(C)n1 returned AmpC inh detg 6.2% and Sm TGR block -6.9%.
`CCOc1ccc(NC(=O)c2c(NC(=O)c3ccccc3Br)sc3c2CCC(C)C3)cc1` (stereo not drawn) gave AmpC inh detg 2.5% and Sm TGR block -6.6%.
Screening O=[N+]([O-])c1cc(CN2CCCC2)c2cccnc2c1O returned AmpC inh no detg -13.7%, AmpC inh detg inconclusive and Sm TGR block -28.7%.
`CCCn1nnc(NC(=S)NC(=O)/C=C/c2ccco2)n1` gave AmpC inh no detg -53.4%, AmpC inh detg -0.9% and Sm TGR block 7.08µM*.
`Cc1cc(C)c(NC(=O)Cn2c(=O)n(CCc3ccccc3)c(=O)c3ccccc32)c(C)c1` gave AmpC inh detg 20.4% and Sm TGR block 1.0%.
`Cc1cc(C)cc(N2C(=O)CC(Sc3ncn[nH]3)C2=O)c1` (stereo not drawn) gave AmpC inh no detg -21.1%, AmpC inh detg -5.4% and Sm TGR block 0.501µM*.
For COc1cccc(NC(=O)CC(C)S(=O)(=O)c2ccc3c(c2)NC(=O)CO3)c1 (stereo not drawn) the results were AmpC inh detg -7.3% and Sm TGR block -8.5%.
Screening Cc1cc(Cl)ccc1OCC(=O)OCC(=O)Nc1ccc(F)c([N+](=O)[O-])c1 returned AmpC inh no detg -19.3%, AmpC inh detg inconclusive and Sm TGR block 4.5%.
CC(=O)CSc1nnc(-c2ccco2)n1-c1ccccc1 was read as AmpC inh no detg -9.9%, AmpC inh detg -3.0% and Sm TGR block inconclusive.
Cc1ccc(Cn2cc(S(=O)(=O)c3cccc(Cl)c3)c(=O)c3cc(F)c(N4CCOCC4)cc32)cc1 was read as AmpC inh detg 13.5% and Sm TGR block 0.0%.
For CC1CN(C(=O)N2CCC(C(=O)N3CCN(c4ccccc4)CC3)CC2)c2cc(Cl)ccc2O1 (stereo not drawn) the results were AmpC inh detg 13.9% and Sm TGR block 0.5%.
Screening COc1cc(C(=O)NC(=S)Nc2ccc(Cl)c(C(=O)O)c2)cc(OC)c1OC returned AmpC inh no detg -16.4%, AmpC inh detg -8.9% and Sm TGR block 39.8µM*.
`Cc1cc(C(=O)NCc2ccccc2)c2c(C)nn(-c3cccc(F)c3)c2n1` gave AmpC inh detg -5.9% and Sm TGR block -6.6%.
COc1ccc(NC(=O)CCc2c(C)nc3c(-c4ccccc4)c(C)nn3c2C)cc1Cl was read as AmpC inh detg -1.0% and Sm TGR block -0.1%.
Screening Cc1cccc2sc(N(Cc3cccnc3)C(=O)C3COc4ccccc4O3)nc12 (stereo not drawn) returned AmpC inh detg 0.2% and Sm TGR block 1.2%.
O=C(Cn1c(=O)n(-c2ccccc2)c(=O)c2ccc(C(=O)NCc3ccc4c(c3)OCO4)cc21)Nc1ccc(Br)cc1F was read as AmpC inh detg -0.3% and Sm TGR block 8.9%.
For C=C1CC[C@@H]2[C@](C)(CO)[C@H](O)CC[C@@]2(C)[C@@H]1/C=C/C1=CCOC1=O the results were AmpC inh no detg -18.1%, AmpC inh detg 0.2% and Sm TGR block 39.8µM*.
Screening Cc1cc(C)c(S(=O)(=O)NCCn2ccc3ccccc32)c(C)c1 returned AmpC inh no detg 39.8µM*, AmpC inh detg inconclusive and Sm TGR block 12.3%.
For Cc1cc(C(=O)N2CC(C)CC(C)C2)n(-c2ccccc2)n1 (stereo not drawn) the results were AmpC inh no detg 8.91µM*, AmpC inh detg inconclusive and Sm TGR block -5.0%.
Screening COc1ccc(C(=O)N/N=C/c2ccc(N3CCOCC3)o2)cc1OC returned AmpC inh no detg 29.3%, AmpC inh detg inconclusive and Sm TGR block 7.94µM*.
Screening COc1ccc(CCNC(=S)NC(=O)c2cccc(Cl)c2)cc1OC returned AmpC inh no detg -6.0%, AmpC inh detg -5.8% and Sm TGR block 0.0%.
For CCOC(=O)c1c(NC(=O)c2noc3c2CC(C(C)(C)C)CC3)sc2c1CCCC2 (stereo not drawn) the results were AmpC inh detg -4.5% and Sm TGR block 0.5%.
For CSc1ccc(CNC(=O)CN2C(=O)C3CCCCN3c3ccc(C(=O)N4CCCC4)cc32)cc1 (stereo not drawn) the results were AmpC inh detg 21.8% and Sm TGR block 1.7%.
N#CC1=C2SCN(Cc3ccccc3)CN2C(=O)CC1c1cccs1 (stereo not drawn) was read as AmpC inh no detg -42.8%, AmpC inh detg -9.3% and Sm TGR block -35.3%.
N=c1c2c(-c3ccccc3)c(-c3ccccc3)n(Cc3ccco3)c2ncn1CCO was read as AmpC inh no detg 48.4%, AmpC inh detg -4.4% and Sm TGR block inconclusive.
For Cc1ccc(/C=C/C(=O)c2cc(Br)ccc2OC(=O)c2ccco2)cc1 the results were AmpC inh no detg -9.8%, AmpC inh detg 0.8% and Sm TGR block -0.2%.
Screening Cc1ccc(N(Cc2cccs2)C(=O)c2ccc(OC(C)C)cc2)cc1 returned AmpC inh detg -4.3% and Sm TGR block -8.0%.
For COc1ccc(S(=O)(=O)N(Cc2nc(-c3cccc(C)c3)no2)C2CCCCC2)cc1 the results were AmpC inh detg 12.0% and Sm TGR block 1.6%.
Screening Cn1nnc(NC(=O)/C=C/c2ccco2)n1 returned AmpC inh no detg -31.1%, AmpC inh detg 2.7% and Sm TGR block 8.91µM*.
COc1ccc(/C=C/C(=O)NCCSCc2ccco2)cc1OC was read as AmpC inh no detg -19.9%, AmpC inh detg 7.5% and Sm TGR block 10µM*.
Cc1cc(Br)c(NC(=O)CCNC(=O)OCc2ccccc2)cc1C was read as AmpC inh no detg 1.5%, AmpC inh detg 3.0% and Sm TGR block 12.3%.
Screening O=C(/C=C/c1ccc(O)c(O)c1)c1ccc(S(=O)(=O)N2CCCCCC2)cc1 returned AmpC inh no detg 25.1µM*, AmpC inh detg inconclusive and Sm TGR block -25.2%.
Screening O=C(/C=C/c1ccco1)NCc1ccco1 returned AmpC inh no detg -15.3%, AmpC inh detg 8.8% and Sm TGR block 3.98µM*.
Screening Cc1cc(C)c2c(=O)c3c(oc2c1)C(=O)N(Cc1ccc(F)cc1)C3c1cccc(O)c1 (stereo not drawn) returned AmpC inh detg -1.3% and Sm TGR block 1.3%.
Screening O=C1N/C(=C/c2ccco2)C(=O)N1Cc1ccccc1F returned AmpC inh no detg -38.5%, AmpC inh detg inconclusive and Sm TGR block 56.2µM*.
COc1ccc(-c2nnc(SCC(=O)Nc3cccc(C(F)(F)F)c3)s2)cc1 was read as AmpC inh detg 1.9% and Sm TGR block 1.7%.
`COc1cccc(NC(=O)CN(C)C(=O)c2cc(-c3ccc(C)o3)nc3ccccc23)c1` gave AmpC inh no detg -27.5%, AmpC inh detg inconclusive and Sm TGR block 14.1µM*.

Bioassay records deposited in PubChem by National Center for Advancing Translational Sciences (NCATS).
